Source: PubChem (Broad Institute)
Tg IFNy HTS = blocks Toxoplasma gondii growth in the presence of IFN-gamma; Toxoplasma gondii growth in IFN-gamma-treated host cells; stronger effect = lower value; activity change, negative = inhibition, % (test concentration not listed); 69,000 tested, 3.8% active; AID 1259416; in the data active means activity change below about -70%, passing the limit was not always enough;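 further: host cells are HeLa cells infected with Toxoplasma gondii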
Numbers stand for hits; . = inactive. The sample as a whole holds a higher share of hits than the screen did.

SMILES	Tg IFNy HTS
CCOC(=O)N1CCC2(CC1)OC(=O)C(C)=C2C(=O)NCCCN1CCOCC1	.
CC(C)NC(=O)[C@H]1CCS(=O)(=O)[C@H]2CN(C(=O)Nc3ccccc3)C[C@@H]12	.
C=CCn1c(SCC(=O)OCC)nc2sc3c(c2c1=O)CC(C)(C)OC3	.
COc1ccc(CN2CC3(COC(C(=O)CCN4CCOCC4)C3)c3ccccc32)cc1 (configuration not stated)	.
COc1ncc(CN2CCC(c3[nH]ncc3-c3cccc(F)c3)CC2)cn1	.
O=C(Cn1c(=O)cc(C(=O)N2CCc3ccccc3C2)c2ccccc21)Nc1ccc(F)c(Cl)c1	-71.9
CC1CN(CCC(=O)NC(c2ccccn2)C(F)(F)F)Cc2cc(Cl)ccc2O1 (configuration not stated)	.
Cc1ccc(-c2nc(N)nc3[nH]ncc23)c(-n2cccn2)c1	.
c1ccc(CCC2CN(Cc3ccoc3)CCO2)cc1 (configuration not stated)	.
C=CCn1c(=O)c(C(=O)NCc2ccccc2OC)c(O)c2ccccc21	.
COc1cccc(C(=O)N2CCc3nc(N4CCCC4)nc(NC(C)C)c3C2)c1	-109.9
COc1ccc(S(=O)(=O)N2CCC3(CC2)Nc2cc(C)ccc2-n2cccc23)cc1Cl	.
CNCC(O)Cn1c(C)c(C)c2ccccc21 (configuration not stated)	.
Cc1c(C)c(C)c2[nH]c(-c3ccc4c(c3)OCO4)nc2c1C	-95.4
CC(NC(=O)c1c(O)c2cccnc2n(-c2cccc(F)c2)c1=O)c1ccccc1 (configuration not stated)	-108.6
CCOC(=O)c1c(NC(=S)NC(=O)c2ccccc2)sc(C)c1C	-73
Cc1ccc2[nH]c3c(=O)n(CC(=O)N4CCN(c5ccccn5)CC4)cnc3c2c1	.
Cc1cc(N2N=C(c3ccccc3)CC2c2ccccc2)nc(-c2ccccc2O)n1 (configuration not stated)	.
O=C(Nc1ccccc1)[C@@H]1CCS(=O)(=O)[C@H]2CN(Cc3ccc(F)cc3)C[C@@H]12	.
C[C@@H]1CCCCO[C@@H](CN(C)C(=O)Nc2ccccc2)[C@H](C)CN([C@@H](C)CO)C(=O)c2cc(NC(=O)Nc3ccccc3)ccc2O1	.
O=c1cc(-c2ccc(O)c(O)c2)oc2cc(O)cc(O)c12	.
CCOc1ccccc1-c1nc(Cc2noc(-c3ccccc3)n2)c(C)o1	-101
Cc1nc(CNC(=O)C(=O)c2cccs2)cs1	.
C[C@@H]1CC=CC[C@@H](c2cccc(Cl)c2)NC(=O)[C@@H](Cc2ccccc2)N(C)C(=O)c2ccccc2O1 (mixture of isomers)	.
Cc1ncc(C(=O)NCCCc2nc3ccccc3s2)c(C)n1	.
SMILES	Tg IFNy HTS
CCN(CC)CCCNC(=O)c1ccc2ccc(N3CCN(Cc4cccnc4)CC3)n2c1	.
CS(=O)(=O)N1[C@H](CO)[C@@H](c2ccccc2-c2ccccc2F)[C@@H]1C#N	.
Cc1nc(-c2ccc(F)cc2)sc1-c1ccc(SCc2ccc(Cl)cc2)nn1	.
O=C(NCc1ccccc1)NC1(C(=O)N2CCc3ccccc3C2)CCCCC1	.
Cc1occc1C(=O)N1CCC2(CC(Nc3cccc(C#N)n3)CO2)C1 (configuration not stated)	-98
O=C(CCC1Nc2c3ccccc3nc(=S)n2C1=O)N1CCC(O)(c2cccc(C(F)(F)F)c2)CC1 (configuration not stated)	.
COc1cccc(OC)c1C(=O)NCCc1csc(-c2ccc(Cl)cc2)n1	.
O=S(=O)(c1ccc(Cl)cc1)C(F)F	.
CCOc1ccc(-c2nc(CSc3nc4c(=O)[nH]cnc4n3-c3ccccc3)c(C)o2)cc1OC	.
Cc1cccc(NC(=O)Cn2ncc3c(N4CCN(c5ccccn5)CC4)ncnc32)c1	.
Cc1ccc(NC(=O)Cn2ncc3c(N4CCCCCC4)ncnc32)cc1F	-101.1
COc1ccccc1-c1nc(Cn2ccn3nc(-c4cccs4)cc3c2=O)c(C)o1	.
O=C(Cn1ncc2c(N3CCOCC3)ncnc21)Nc1ccc(OC(F)(F)F)cc1	.
Cc1nnc(-c2ccccc2-c2ccc(S(C)(=O)=O)cc2)o1	.
C#CCOC(=O)Nc1cnc(OCC)c(C(F)(F)F)c1	-75
O=C1[C@@H]2C[C@H](O)CCN2C(=O)CN1CCCn1ncc2ccccc21	.
COc1cccc(S(=O)(=O)N(C)C[C@@H]2OCc3ccccc3-c3c(n(C)c4ccccc34)C(=O)N([C@@H](C)CO)C[C@@H]2C)c1	.
CN(CCCN1CCCCCC1)Cc1ncc[nH]1	.
Cc1ccc(C)c(NC(=O)NCC(c2cccnc2)c2cn(C)c3ccccc23)c1 (configuration not stated)	.
CO[C@H](CN(C)Cc1ccc(-c2ccccn2)cc1)[C@H](C)CN(C(=O)Nc1ccc(F)cc1)[C@H](C)CO	.
O=C(Cn1ncc2c(N3CCOCC3)ncnc21)Nc1ccc(F)cc1	.
C[C@H]1CCCCO[C@H](CN(C)C(=O)C2CCCCC2)[C@@H](C)CN([C@@H](C)CO)C(=O)c2cc(NS(=O)(=O)c3ccccc3)ccc2O1	.
NC(=O)c1csc(-c2cccc(C(=O)O)c2)n1	.
